# The panel holds about 79,000 compounds, 15% with a hit somewhere; the sample as a whole holds those more often. Activity calls are given as the source filed them. Cut-off read from the data, not from the text of the source: active = growth inhibition above about 70%; inactive = the rest.
# Assay: NCI Yeast Anticancer Drug Screen. Data for the cln2 rad14 strain (AID 165);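 note: 0% = growth equal to vehicle treated cultures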
# Conditions: S. cerevisiae cln2 rad14 strain, at 50.0 µM, hits give high values
# Experimental: Growth inhibition of yeast strains with defined genetic alterations is measured as a screen for potential anti-cancer activity. Selected strains with alterations in DNA damage repair or cell cycle control were exposed to compounds and growth inhibition was measured relative to vehicle treated controls. The strain used in this assay is cln2 rad14
row,SMILES,growth inhibition
1,COc1c(O)ccc(C2=Cc3ccc(O)cc3OC2)c1OC,88.3% (active)
2,C[C@@H]1C[C@](O)([C@@H](C)Cl)C(=O)O[C@@H]2CCN3CC=C(COC(=O)[C@]1(C)O)[C@H]23,-11.1% (inactive)
3,N#CC1(C#N)N[C@@H](c2ccsc2)[C@H]2C(=O)N(c3ccccc3)C(=O)[C@H]21,8.5% (inactive)
4,Cc1ccc2c(/C=C/c3ccc(N(C)C)cc3)ccc(C(C)C)cc1-2,1.75% (inactive)
5,c1ccc(N(c2ccccc2)c2ccccc2)cc1,7.1% (inactive)
6,CC(C)(C)c1cc(C2COC(=O)COCCOCC(=O)OCCOCCO2)cc(C(C)(C)C)c1O (stereo not given),4.4% (inactive)
7,CCCCCCCCCCCCC/C=C/[C@H]1[C@@H](C(=O)OC)N1S(=O)c1ccc(C)cc1 (stereo not given in full),-13.1% (inactive)
8,Cc1ccc(F)cc1NC(=O)O/N=C(\Cl)C(C)C,3.85% (inactive)
9,COC(=O)C(C(=O)C(=O)Nc1c(C)cccc1C(C)(C)C)c1nc2ccc(Cl)cc2[nH]c1=O (stereo not given),16.9% (inactive)
10,Cc1ccc(NC(=O)/C(Cc2cc(=O)oc3cc(O)ccc23)=N\NC(C)(C)C)cc1C,-33.9% (inactive)
11,OCc1ccccn1,-0.25% (inactive)
12,CO/C(N)=C(\C#N)N=Cc1ccc2ccccc2c1,19.1% (inactive)
13,C=C1CC2(C)CCC(OC(=O)C3(C)OC3C)C(C)(OC(C)=O)C2CC1=C(C)C (stereo not given),16.2% (inactive)
14,COc1cc2c(cc1-c1coc3cc(O)ccc3c1=O)OCO2,11.2% (inactive)
15,COc1ccc2cc(CN3CCC(C4CCNCC4)CC3)ccc2c1,14.7% (inactive)
16,Cc1cc(N(CCC#N)CCC#N)ccc1/C=N/NC(=O)c1cc(Cl)ccc1O,-9.2% (inactive)
17,C=C(C)C1CC2(C)C(C)CC(OC(=O)/C(C)=C\C)CC2C(OC(=O)/C(C)=C\C)C1O (stereo not given),-9.6% (inactive)
18,CCCCCCCCOC(=O)C12Oc3ccc(-c4ccc5c(c4O)C(O)=C4C(=O)CC(C)C(O)C4(C(=O)OCCCCCCCC)O5)c(O)c3C(O)=C1C(=O)CC(C)C2O (stereo not given),7.6% (inactive)
19,Cc1ccc(NC2=N/C(=C/c3ccccc3)C(Cl)=N2)cc1,10.9% (inactive)
20,CC(=O)C1=C(C)N2C(=NC3=C(CCc4ccccc43)C2c2cccc(Br)c2)S1 (stereo not given),3.2% (inactive)

row,SMILES,growth inhibition
1,CCOC(=O)c1cc(C)nc2c1c(=O)n(-c1ccccc1)c(=O)n2CCCCN1CCN(c2ncccn2)CC1,7.45% (inactive)
2,COC(=O)C(Cc1nc2ccccc2[nH]c1=O)C(=O)C(=O)Nc1cc(C(F)(F)F)ccc1Cl (stereo not given),4.65% (inactive)
3,COc1ccc(/C=C2/NC(=S)N=C2Cl)cc1,-0.45% (inactive)
4,Fc1ccc(Nc2nc(Cl)c3[nH]cnc3n2)cc1Cl,7.6% (inactive)
5,Cc1cc(S(=O)(=O)O)c(NC(=O)c2oc3cc(O)ccc3c(=O)c2C)cc1Cl,9.5% (inactive)
6,CCO/C=N\C1=C(C#N)SC2=N/C(=C\c3ccc(OC)cc3)C(=O)N21,6.45% (inactive)
7,O=C1c2c(O)cc(O)cc2OC(c2ccc(O)c(O)c2)C1O (stereo not given),-0.65% (inactive)
8,COC(=O)c1ccc(NC(=O)O/N=C(\Cl)C(C)C)cc1,8.85% (inactive)
9,CC(=N\N=C\c1ccccn1)/C(C)=N/N=C/c1ccccn1,30.6% (inactive)
10,COc1cc(N(CCC#N)CCC#N)ccc1/C(N=Nc1ccc(Cl)cc1)=N/NC(=O)c1cc(Br)ccc1O,7.2% (inactive)
11,Cc1ccc(/C=C2/N=C(N/N=C\c3ccccc3)NC2=O)cc1,1.75% (inactive)
12,O=C1NC(N/N=C\C(O)C(O)C(O)C(O)CO)=N/C1=C\c1ccc(Cl)cc1 (stereo not given),26.9% (inactive)
13,COc1ccccc1-c1n[nH]c(-c2ccccc2O)n1,-10.7% (inactive)
14,COC(=O)C(=O)C(C(=O)C(=O)Nc1ccccc1OC)c1nc2ccc([N+](=O)[O-])cc2[nH]c1=O (stereo not given),-19.6% (inactive)
15,CC1=C2NCN(C)N=C2C(C#N)(C#N)C1(C#N)C#N,2.25% (inactive)
16,C=CCNC1=C2C[C@@H](C)C[C@@H](OC)[C@@H](OC(=O)CCCN)[C@H](C)/C=C(\C)[C@@H](OC(N)=O)[C@H](OC)/C=C\C=C(/C)C(=O)NC(=CC1=O)C2=O,13.2% (inactive)
17,CC(=O)C(/C=N/C(N)=O)=C(/C)O,2.75% (inactive)
18,C=C1C2CCC3C4(C)CCCC(C)(C(=O)O)C4CCC3(C2)C1OC(=O)/C(C)=C/C (stereo not given),25.1% (inactive)
19,OCc1ccccc1OC1OC(CO)C(O)C(O)C1O (stereo not given),-0.45% (inactive)
20,CCCCC1C(=O)N(c2ccc(S(=O)(=O)Nc3ccccn3)cc2)N(c2ccc(O)c(C(=O)O)c2)C1=O (stereo not given),23.2% (inactive)

# Reference: PubChem BioAssay (NCI)
